Experimental data from PubChem BioAssay (NCATS).
Inconclusive results are not listed. Entries that show only a call come without a potency. Unmarked numbers belong to inactive results. The source made the active and inactive calls. Calls follow the shape of the dose curve; as a rule, active = well fitted curve in the direction sought with a large enough effect; inconclusive = small, poorly fitted or top-dose-only effect, or another doubt; inactive = no such curve, though single readings can be large; an effect the other way counts as inactive or inconclusive.

Assays:
[1] = NS1 protein of Zika virus - qHTS assay to identify small molecule inhibitors in human HEK 293 cells (AID 1347053); also: series mostly up to about 46 µM; nearly all actives have a fitted effect of over 55% in size
Method in brief: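 HEK 293; 20 h pre-culture, 37 C/5% CO2; cpd 1 h pre-infection; ZIKV MR766, MOI = 0.5, 24 h, 37 C; TR-FRET NS1 readout (two anti-NS1 Abs); norm. to no-virus vs infected.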

[2] = qHTS of pediatric cancer cell lines to identify multiple opportunities for drug repurposing: Primary screen for TC32 cells (AID 1347089); also: nearly all actives have a fitted effect of over 60% in size; also: potency is read from the fitted curve at half-maximal effect
Method in brief: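 TC32 cells, 500-1,000/well in growth medium, compound-treated 48 h at 37 °C; viability from CellTiter-Glo luminescence. Primary screen: MIPE 11-point (0.78 nM–46 µM final), NPC 8-point (0.59 nM–46 µM final); confirmatory at 11-point dilutions.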

[3] = qHTS of pediatric cancer cell lines to identify multiple opportunities for drug repurposing: Primary screen for DAOY cells (AID 1347090); also: nearly all actives have a fitted effect of over 55% in size; also: potency is read from the fitted curve at half-maximal effect
Method in brief: (§1)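 Cell viability, CellTiter-Glo luminescence; 500-1,000 cells/well, 8- or 11-point titration, 48 h compound exposure at 37 degrees C, 5% CO2. Controls: DMSO neutral, bortezomib 2.3 µM final as positive.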

[4] = qHTS of pediatric cancer cell lines to identify multiple opportunities for drug repurposing: Primary screen for SJ-GBM2 cells (AID 1347091); also: potency is read from the fitted curve at half-maximal effect
Method in brief: as §1

[5] = qHTS of pediatric cancer cell lines to identify multiple opportunities for drug repurposing: Primary screen for A673 cells (AID 1347092); also: nearly all actives have a fitted effect of over 45% in size; also: potency is read from the fitted curve at half-maximal effect
Method in brief: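 A673 cells (500-1,000 cells/well) were treated 48 hours at 37 degrees C with compounds at 11-point (0.78 nM to 46 µM) or 8-point (0.59 nM to 46 µM) dilutions. Viability read by CellTiter-Glo luminescence; concentration-response curves fitted.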

[6] = qHTS of pediatric cancer cell lines to identify multiple opportunities for drug repurposing: Primary screen for SK-N-MC cells (AID 1347093); also: potency is read from the fitted curve at half-maximal effect
Method in brief: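 Metabolically active cells were quantified by ATP-dependent luminescence (CellTiter-Glo, 15 min at room temperature) following 48 h treatment. Cells had been plated at 500-1,000 per well and settled for 5 h beforehand.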

[7] = qHTS of pediatric cancer cell lines to identify multiple opportunities for drug repurposing: Primary screen for BT-37 cells (AID 1347094); also: potency is read from the fitted curve at half-maximal effect
Method in brief: (§2)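 Primary screen of approved and investigational compounds on cells in growth media at 37 degrees C, 5% CO2. MIPE set at 11-point and NPC set at 8-point dilutions; viability scored by ATP-based luminescence at 48 hours.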

[8] = qHTS of pediatric cancer cell lines to identify multiple opportunities for drug repurposing: Primary screen for NB-EBc1 cells (AID 1347095); also: potency is read from the fitted curve at half-maximal effect
Method in brief: as §2

[9] = qHTS of pediatric cancer cell lines to identify multiple opportunities for drug repurposing: Primary screen for U-2 OS cells (AID 1347096); also: nearly all actives have a fitted effect of over 50% in size
Method in brief: (§3)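 Cells (500-1,000/well) rested 5 h, then received compounds for 48 h; metabolically active cells were measured by CellTiter-Glo luminescence. Final concentrations spanned up to 46 µM (MIPE, 11-point) or 0.59 nM-46 µM (NPC, 8-point) in primary screens, 11-point in follow-ups.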

[10] = qHTS of pediatric cancer cell lines to identify multiple opportunities for drug repurposing: Primary screen for SK-N-SH cells (AID 1347098); also: nearly all actives have a fitted effect of over 65% in size; also: potency is read from the fitted curve at half-maximal effect
Method in brief: as §3

[11] = qHTS of pediatric cancer cell lines to identify multiple opportunities for drug repurposing: Primary screen for NB1643 cells (AID 1347099); also: nearly all actives have a fitted effect of over 50% in size; also: potency is read from the fitted curve at half-maximal effect
Method in brief: as §2

[12] = qHTS of pediatric cancer cell lines to identify multiple opportunities for drug repurposing: Primary screen for LAN-5 cells (AID 1347100); also: potency is read from the fitted curve at half-maximal effect
Method in brief: as §3

[13] = qHTS of pediatric cancer cell lines to identify multiple opportunities for drug repurposing: Primary screen for BT-12 cells (AID 1347101); also: nearly all actives have a fitted effect of over 25% in size; also: potency is read from the fitted curve at half-maximal effect
Method in brief: as §3

[14] = qHTS of pediatric cancer cell lines to identify multiple opportunities for drug repurposing: Primary screen for Rh18 cells (AID 1347102); also: nearly all actives have a fitted effect of over 65% in size
Method in brief: as §3

[15] = qHTS of pediatric cancer cell lines to identify multiple opportunities for drug repurposing: Primary screen for OHS-50 cells (AID 1347103); also: nearly all actives have a fitted effect of over 40% in size; also: potency is read from the fitted curve at half-maximal effect
Method in brief: as §3

[16] = qHTS of pediatric cancer cell lines to identify multiple opportunities for drug repurposing: Primary screen for Saos-2 cells (AID 1347097); also: nearly all actives have a fitted effect of over 40% in size; also: potency is read from the fitted curve at half-maximal effect
Method in brief: as §2

Structure (SMILES) | Potency [1] | Potency [2] | Potency [3] | Potency [4] | Potency [5] | Potency [6] | Potency [7] | Potency [8] | Potency [9] | Potency [10] | Potency [11] | Potency [12] | Potency [13] | Potency [14] | Potency [15] | Potency [16]
CC(=O)Nc1ncc([N+](=O)[O-])s1 | inactive | inactive | inactive | inactive | inactive | inactive | inactive | inactive | inactive | inactive | inactive | inactive | inactive | inactive | inactive | –
Cc1ccc(-c2ncc(Cl)cc2-c2ccc(S(C)(=O)=O)cc2)cn1 | inactive | inactive | inactive | inactive | inactive | inactive | inactive | inactive | inactive | inactive | inactive | inactive | inactive | inactive | inactive | –
CC(C)(Cc1c[nH]c2ccccc12)NCC(O)COc1ccccc1C#N (centres undefined) | inactive | inactive | inactive | inactive | inactive | inactive | inactive | inactive | inactive | – | inactive | inactive | – | inactive | – | inactive
COc1cc(C(=O)NCc2ccc(OCCN(C)C)cc2)cc(OC)c1OC | inactive | inactive | inactive | inactive | inactive | inactive | inactive | inactive | inactive | inactive | inactive | inactive | inactive | inactive | inactive | –
Nc1nc(N)c(-c2ccccc2)s1 | inactive | inactive | inactive | inactive | inactive | inactive | inactive | inactive | inactive | inactive | inactive | inactive | inactive | inactive | inactive | –
CC(=O)NC(=O)c1ccccc1O | inactive | inactive | inactive | inactive | inactive | inactive | inactive | inactive | inactive | inactive | inactive | inactive | inactive | inactive | inactive | inactive
CC[N+](C)(CC)CCOC(=O)C(O)(c1ccccc1)C1CCCCC1 (centres undefined) | inactive | inactive | inactive | inactive | inactive | inactive | inactive | inactive | inactive | inactive | inactive | inactive | inactive | inactive | inactive | inactive
CCC(Cc1c(I)cc(I)c(N)c1I)C(=O)O (centres undefined) | inactive | inactive | inactive | inactive | inactive | inactive | inactive | inactive | inactive | inactive | inactive | inactive | inactive | inactive | inactive | –
CCCCCCCC/C=C\CCCCCCCCN | inactive | inactive | inactive | – | inactive | inactive | inactive | inactive | inactive | inactive | inactive | inactive | inactive | inactive | – | inactive
COc1ccc(CN(CCN(C)C)c2ncccn2)cc1 | inactive | inactive | inactive | – | inactive | inactive | inactive | inactive | inactive | inactive | inactive | inactive | inactive | inactive | inactive | inactive
CCOC(=O)c1c(N)sc2c1CCN(Cc1ccccc1)C2 | inactive | inactive | inactive | inactive | – | – | – | inactive | inactive | – | inactive | – | 17.4 µM (active) | inactive | 17.4 µM (active) | inactive
O=[N+]([O-])c1ccc(/C=N\O)o1 | inactive | inactive | inactive | inactive | – | 4.22 µM (active) | inactive | inactive | inactive | inactive | – | – | – | inactive | – | –
CC(=O)O[C@]1(C(C)=O)CC[C@H]2[C@@H]3C=C(Cl)C4=CC(=O)CC[C@]4(C)[C@H]3CC[C@@]21C | inactive | inactive | inactive | inactive | inactive | – | – | inactive | inactive | inactive | inactive | inactive | – | inactive | – | –
CC(C)[N+](C)(C)CC(O)COc1cccc2ccccc12 (centres undefined) | inactive | inactive | inactive | inactive | – | – | inactive | inactive | inactive | inactive | inactive | inactive | – | inactive | – | inactive
CCc1ccc(C(=O)C(C)CN2CCCCC2)cc1 (centres undefined) | inactive | inactive | inactive | inactive | inactive | inactive | inactive | inactive | inactive | – | inactive | inactive | inactive | inactive | inactive | –
CC(=O)Nc1ccc(S(=O)(=O)Nc2ccc([N+](=O)[O-])cc2)cc1 | inactive | inactive | inactive | inactive | inactive | inactive | inactive | inactive | inactive | – | inactive | – | inactive | inactive | inactive | –
CN1CCN(C2=Nc3cc(F)ccc3Cc3ccccc32)CC1 | inactive | inactive | inactive | inactive | inactive | – | – | inactive | – | – | – | inactive | – | – | – | –
C=C[C@H]1CN2CC[C@H]1C[C@@H]2[C@@H](O)c1ccnc2ccc(OC)cc12 | inactive | inactive | inactive | – | inactive | inactive | inactive | inactive | inactive | inactive | inactive | inactive | inactive | inactive | inactive | inactive
CN(C)C(=O)Nc1ccc(Cl)c(Cl)c1 | inactive | inactive | inactive | inactive | inactive | inactive | – | inactive | inactive | – | inactive | inactive | inactive | inactive | inactive | inactive
C=C[C@H]1CN2CC[C@H]1C[C@H]2[C@H](O)c1ccnc2ccc(OC)cc12 | inactive | inactive | inactive | – | inactive | inactive | inactive | inactive | inactive | – | inactive | inactive | inactive | inactive | – | inactive
CCCCC(CC)COC(=O)/C=C/c1ccc(OC)cc1 (centres undefined) | inactive | inactive | inactive | inactive | – | inactive | inactive | inactive | inactive | inactive | inactive | inactive | inactive | inactive | – | inactive
COc1ccc(S(=O)(=O)N2c3ccc(Cl)cc3[C@@](O)(c3ccccc3Cl)[C@H]2C(=O)N2CCC[C@@H]2C(N)=O)cc1OC | inactive | inactive | inactive | inactive | inactive | – | inactive | inactive | inactive | inactive | inactive | inactive | inactive | inactive | – | –
Nc1ccc(C(=O)NCC(=O)O)cc1 | inactive | inactive | inactive | inactive | inactive | – | inactive | inactive | inactive | inactive | inactive | inactive | inactive | inactive | inactive | inactive
Oc1c(Cl)cc(Cl)c(Cl)c1Cc1c(O)c(Cl)cc(Cl)c1Cl | inactive | 7.45 µM (active) | 8.41 µM (active) | 4.22 µM (active) | 21.1 µM (active) | – | 9.78 µM (active) | 4.73 µM (active) | – | 12.2 µM (active) | 5.96 µM (active) | 4.22 µM (active) | 13.8 µM (active) | – | 6.17 µM (active) | 5.96 µM (active)
CCCCCCCCCCCCCCC[C@H](O)[C@@H](N)CO | inactive | inactive | inactive | – | inactive | inactive | inactive | inactive | inactive | inactive | inactive | – | inactive | inactive | inactive | inactive
COc1ccc(C(=O)c2ccccc2O)c(O)c1 | inactive | inactive | inactive | inactive | inactive | inactive | inactive | inactive | inactive | – | inactive | inactive | inactive | inactive | – | –
CCCN(CCC)S(=O)(=O)c1ccc(C(=O)O)cc1 | inactive | inactive | inactive | – | inactive | inactive | inactive | inactive | inactive | inactive | inactive | inactive | inactive | inactive | inactive | inactive
CC1(COc2ccc(CC3SC(=O)NC3=O)cc2)CCCCC1 (centres undefined) | inactive | inactive | inactive | inactive | inactive | inactive | inactive | inactive | inactive | – | inactive | inactive | – | inactive | 5.5 µM (active) | –
